Bioassay records: PubChem, University of Pittsburgh Molecular Library Screening Center
This excerpt belongs to a sample that is enriched for hits.
HIV RNase H inh-1: blocks HIV-1 RNase H cleavage of RNA/DNA duplex. 65,000 tested, 1.9% active. P04585. inhibition, % at 10 µM. AID 565. RT-RNase H RNA/DNA duplex cleavage, fluorescence; in the data active = inhibition above about 50%
HIV RNase H inh-2: confirmation of HIV-1 reverse transcriptase RNase H inhibitors | inhibition, % at 10 µM | Recombinant RT RNase H, fluorescent RNA/DNA duplex cleavage | 1,000 tested, 39% active | shares compounds with HIV RNase H inh-1; in the data active = inhibition above about 48%; inconclusive = no clear call, values can overlap the other calls
Numbers without * were called inactive; ? = inconclusive.

SMILES	HIV RNase H inh-1	others
C=CCSc1nc2c(c(=O)[nH]c(=O)n2C)n1C(C)C	76*	HIV RNase H inh-2=59*
NC(=O)c1sc2nc(N3CCCCC3)c3c(c2c1N)CCCC3	-35
O=C(c1cc(-c2cccs2)on1)N1CCN(c2ccc(F)cc2)CC1	-8
Nc1nc(NC(=O)Cc2ccccc2)nn1-c1ccccc1	-9
O=C1C2ON(c3ccc(Br)cc3)C(c3cccnc3)C2C(=O)N1C1CCCCC1 (stereo not drawn)	64*	HIV RNase H inh-2=33
O=S(=O)(/N=S1/CC=CCN1S(=O)(=O)c1ccccc1)c1ccccc1 (stereo not drawn)	79*	HIV RNase H inh-2=60*
CCOc1ccc(C(=O)NCC(=O)OC(C)C(=O)NCc2ccco2)cc1OCC (stereo not drawn)	-5
CCC(=O)N(Cc1cc(=O)[nH]c2ccccc12)c1cccc(C)c1	70*	HIV RNase H inh-2=2
Fc1ccccc1Cn1nnc2c(-n3ccnc3)ncnc21	-4
COc1ccc(OC)c(C2C(C(=O)c3ccco3)=C(O)C(=O)N2CCCN2CCOCC2)c1 (stereo not drawn)	-11
Cc1ccc2c(CC(=O)NC3=NCCS3)coc2c1	-80
CC1CC(C)(C)NC(=S)S1 (stereo not drawn)	78*	HIV RNase H inh-2=52*
N#Cc1c2c(c(-c3ccco3)[nH]c1=O)CCCC2	-7
Cc1ccccc1Nc1nc(N)nc(CN2C(=O)NC3(CCCCC3C)C2=O)n1 (stereo not drawn)	-7
CSC1=C(C#N)C(c2ccc(C(C)C)cc2)CC(=O)N1 (stereo not drawn)	-13
CCOc1ccccc1N1CCN(C(=O)c2ccccc2)CC1	-47
c1ccc(Cc2nnc3sc(-c4ccncc4)nn23)cc1	93*	HIV RNase H inh-2=66*
COC(=O)c1ccsc1NC(=O)C1=COCCO1	-24
COc1ccc(CC(=O)OCC(=O)Nc2c(C)n(C)n(-c3ccccc3)c2=O)cc1	-1
CCCCNC(=O)c1cnc2n(c1=O)CCS2	-5
Cc1nnc2sc(-c3ccncc3)nn12	-7
O=C1N(CC(=O)N2CCc3ccccc32)CCN1Cc1ccccc1Cl	-67
COc1ccc(C)cc1-n1nnnc1SCC1CCCCO1 (stereo not drawn)	9
N#Cc1sc2nc3c(c(-c4cccnc4)c2c1N)CCC3	-35
c1ccc(-c2nc3nonc3nc2-c2ccccc2)cc1	-4
SMILES	HIV RNase H inh-1	others
COc1ccc(-c2nnc3sc(-c4ccccn4)nn23)cc1	-3
Cc1c(Cl)cccc1N(CC(=O)NC1CCCCC1)S(C)(=O)=O	-1
Brc1ccc2[nH]c3nc(SCCN4CCOCC4)nnc3c2c1	3
Clc1ccccc1-c1nnc2sc(-c3ccc(Br)o3)nn12	-20
CN(C(=O)c1cccnc1)c1nnc(-c2ccccn2)s1	-5
Cc1noc(C)c1C(=O)Nc1sc2c(c1C(N)=O)CCCCC2	32
CC1=C(C(=O)OC2CCCC2)C(c2ccc(C)o2)C2=C(CC(c3cccs3)CC2=O)N1 (stereo not drawn)	2
O=C(NCc1ccc(F)cc1)c1c(O)c2cccc3c2n(c1=O)CCC3	-2
COC(=O)c1ccc2c(=O)n(CC3CCCO3)c(SCC(=O)Nc3ccccc3OC)nc2c1 (stereo not drawn)	-13
CCCc1cc(=O)[nH]c(/N=C(/NC(=O)c2ccccc2)Nc2ccc3c(c2)OCCO3)n1	61*	HIV RNase H inh-2=48
S=c1nc(C2CC2)[nH]c2ccccc12	84*	HIV RNase H inh-2=69*
COc1ccc(C(=O)Nc2ccccc2-c2nnn(CC(=O)NCc3ccco3)n2)cc1	0
COc1ccc(C2C(C(C)=O)=C(C)N=c3s/c(=C\c4cc(C)n(C)c4C)c(=O)n32)c(OC)c1 (stereo not drawn)	32
C=CCn1cc(C(=O)NCCCOCC)c(=O)c2cc(S(=O)(=O)N(CC)CC)ccc21	7
COc1ccc(C(=O)NCCCn2ccnc2)cc1	-9
CCC1(CC)NC(=O)N(CC(=O)Nc2sc3c(c2C(N)=O)CCC3)C1=O	46
CCN(CC)C(=O)c1sc(NC(=O)c2ccoc2C)c(C(=O)OC)c1C	15
O=C(Nc1scc(-c2ccccc2)c1C(=O)O)c1ccco1	0
COc1ccc(C2/C(=C(\O)c3ccc4c(c3)OCCO4)C(=O)C(=O)N2CCCN(C)C)c(OC)c1 (stereo not drawn)	1
Cc1nc2ccc(S(=O)(=O)NCC(=O)N3CCC(C)CC3)cc2s1	-17
CCOC(=O)c1sc2nc(N3CCOCC3)c3c(c2c1N)CCCC3	-3
O=S(=O)(Nc1ccc2nc(-c3ccc(Br)o3)[nH]c2c1)c1ccccc1	45
Cc1nc(N2CCN(c3ccccc3)CC2)[nH]c(=O)c1Cc1cccc2ccccc12	63*	HIV RNase H inh-2=-8
O=C(Nc1ccc(S(=O)(=O)N2CCN(Cc3ccccc3)CC2)cc1)c1cnccn1	3
Cc1cc(C)c(NC(=O)Cn2c(=O)n(Cc3ccco3)c(=O)c3ccccc32)c(C)c1	69*	HIV RNase H inh-2=73*
SMILES	HIV RNase H inh-1	others
CN1CCN(c2ccccc2NS(=O)(=O)c2ccc3c(c2)CCN3C(=O)C2CCC2)CC1	-4
Cc1sc2ncnc(Oc3ccc(-n4ccnc4)cc3)c2c1C	-49
O=C(CN(c1ccc(F)cc1)S(=O)(=O)c1ccc2c(c1)OCCO2)N1CCOCC1	-23
O=S(=O)(c1ccc2nc(-c3ccco3)c(-c3ccco3)nc2c1)N1CCOCC1	76*	HIV RNase H inh-2=26
CC(C)c1nc(SCC(=O)NCc2ccc3c(c2)OCO3)c2c(=O)n(C)c(=O)n(C)c2n1	9
CC(C)Oc1ccc(C(=O)N(Cc2ccco2)C2CCS(=O)(=O)C2)cc1 (stereo not drawn)	1
Cc1c(NC(=O)Oc2ccccc2)sc(=S)n1C	59*	HIV RNase H inh-2=6
CC(C)C(=O)Nc1nnc(-c2ccccc2)o1	-6
O=C(NCC12CC3CC(CC(C3)C1)C2)c1cc2n(n1)C(C(F)(F)F)CC(c1ccco1)N2 (stereo not drawn)	11
O=C(CNC(=O)c1ccco1)OCc1ccc(Cl)cc1	-14
O=C(NCc1ccccc1)c1c(O)c2cccc3c2n(c1=O)CCC3	-35
CC(C)(CNC(=O)c1cccs1)CNC(=O)c1cccs1	-2
COC(C)(C)[C@]12CC(O)(c3ccccc3)ON1[C@H]1CCCCC1N2O (stereo partly drawn)	-12
Cn1c(SCC(=O)Nc2ccc(N3CCOCC3)c(Cl)c2)nnc1-c1ccccc1	6
Cc1nn2c3c(cnc2c1-c1ccc(Cl)cc1)C(=O)CC(c1ccco1)C3 (stereo not drawn)	4
COc1cc(C2c3c(oc4ccccc4c3=O)C(=O)N2Cc2ccncc2)ccc1O (stereo not drawn)	6
O=C(CCSc1ccc(Cl)cc1)N1CCN(c2ncccn2)CC1	-13
Cc1ccc2c(nc3s/c(=C/c4cccs4)c(=O)n32)c1C	80*
CC1CC(C)(C)NC(=O)O1 (stereo not drawn)	-6
O=C(CN(CCc1ccccc1)C(=O)CNS(=O)(=O)c1ccc(F)cc1)NCC1CCCO1 (stereo not drawn)	-1
CCC1Oc2ccc(C)cc2N(CC(=O)N(Cc2cccnc2)Cc2ccc(C)o2)C1=O (stereo not drawn)	50*
CCOC(=O)COc1ccc(S(=O)(=O)NCCC2=CCCCC2)cc1	2
Cc1ccc(C)c(-n2nnnc2SCC(=O)NCCC2=CCCCC2)c1	-46
